Screening results (PubChem)
mcGAS MS inh: mouse cGAS inhibition by mass spec | AID 1259397 | actives 0.18% (n = 130,000) | inhibition, % at 12.5 µM | recombinant mouse cGAS, cGAMP by RapidFire MS;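 active = inhibition of cGAS enzyme activity at or above 60%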;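 also: enzyme stimulated by 45 bp dsDNA with ATP and GTP substrates; cGAMP share of summed cGAMP plus half ATP and half GTP signals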
Target sequence (Q8C6L5 whole entry, looked up): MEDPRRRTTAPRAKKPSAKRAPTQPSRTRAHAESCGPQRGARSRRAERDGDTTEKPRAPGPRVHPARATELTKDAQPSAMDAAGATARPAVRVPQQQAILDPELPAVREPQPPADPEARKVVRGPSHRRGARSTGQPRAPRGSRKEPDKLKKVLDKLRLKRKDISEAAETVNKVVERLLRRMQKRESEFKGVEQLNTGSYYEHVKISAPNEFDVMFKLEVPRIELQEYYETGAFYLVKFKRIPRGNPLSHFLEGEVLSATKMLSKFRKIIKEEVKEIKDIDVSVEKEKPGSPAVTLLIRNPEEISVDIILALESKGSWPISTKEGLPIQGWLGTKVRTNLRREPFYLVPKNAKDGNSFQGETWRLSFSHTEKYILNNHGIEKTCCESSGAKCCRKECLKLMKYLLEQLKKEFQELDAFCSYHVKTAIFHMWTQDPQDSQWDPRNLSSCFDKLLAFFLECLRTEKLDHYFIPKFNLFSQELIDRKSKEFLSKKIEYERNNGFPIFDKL
Starred values were filed as active, the others as inactive. This is one part of a sample in which hits are shown more often than they occur.

SMILES	mcGAS MS inh
Cc1cc(C)c(S(=O)(=O)NC2CCN3CCCC23)c(C)c1 (stereo not given)	-20
CC(C(=O)NC1CC1)N1CCOC(c2cccc(Br)c2)C1 (stereo not given)	-17
CC1ON=C(c2ccco2)N(Cc2ccc(S(C)(=O)=O)cc2)C1=O (stereo not given)	66*
Cc1cn2c(=O)c(C(=O)Nc3ncccc3C)cnc2s1	-1
O=S(=O)(O)c1cc(N=C=S)ccc1/C=C/c1ccc(N=C=S)cc1S(=O)(=O)O	98*
COC(=O)C1CCCCN1C(=O)CCc1nnc(CCc2ccc(OC)cc2)o1 (stereo not given)	-12
CC(=O)Nc1ccc(CN2C(=O)C(C)Sc3ccccc32)cc1 (stereo not given)	-6
Nc1nnc(Sc2ncc([N+](=O)[O-])s2)s1	67*
Nc1c2ccccc2nc2ccccc12 (tested in a mixture with another compound)	41
S=c1[nH]nc2c3ccccc3ncn12	87*
O=c1[nH]c2c(-c3ccccc3)c(O)cn2c2c1sc1ccccc12	70*
CC(=O)c1cc(-c2ccccc2)n(CC(=O)O)c1C	-18
O=C(NC1CC1)C1CCN(CCOc2ccc(Cl)cc2Br)CC1	-1
Cn1nnnc1SCCNC(=O)CN1CCOc2ccccc2C1	-16
Cc1cc2c(n1-c1ccc(S(=O)(=O)N(C)C)cc1)CC(C)(C)CC2=O	-13
C=CCn1cc(CN2CCN(Cc3ccc4c(c3)OCO4)C(=O)C2)c(C)n1	-5
N#Cc1ccc(N=Nc2c(-c3ccc([N+](=O)[O-])cc3)[nH]n(-c3ccccc3)c2=O)cc1	-3
CC(=O)Nc1ccc(NC(=O)c2c(C)cc(=O)oc2C)cc1	-4
Cc1cccc(NC(=O)c2ccc(S(=O)(=O)Nc3cccc(C(F)(F)F)c3)o2)n1	-3
CC(C)NC(=S)NN=Cc1ccc[nH]1	-11
O=S(=O)(N=Cc1c(O)ccc2ccccc12)c1ccccc1	17
O=S(=O)(c1ccccc1O)C(F)(F)F	-13
CCn1nnc2c(N3CCC(O)CC3)ncnc21	-11
c1ccc2c(c1)ncn1nc(CN3CCCCC3)nc21	-5
O=C(Nc1ccc2c(c1)CN(Cc1ccsc1)CC2)C1(c2ccccc2)CC1	-2
SMILES	mcGAS MS inh
Cc1ccc([N+](=O)[O-])cc1N=Cc1nc(-c2ccccc2F)oc1O	81*
COC(=O)c1sc(NC(=O)c2ccccc2F)c(C(=O)OC)c1C	-2
c1ccc(CCC2CN(Cc3ccccc3-n3cccn3)CCO2)cc1 (stereo not given)	-17
CC1CN(C(=O)c2ccc(Cl)c(Cl)c2)CCN1C(=O)OC(C)(C)C (stereo not given)	-2
COCCn1c(Cc2ccccc2)nn(CN2CCCC2c2cc(OC)ccc2OC)c1=S (stereo not given)	1
Cc1ccccc1CN1C(=O)C(C)Sc2ccc(-c3ccco3)cc21 (stereo not given)	46
Cc1ccc(C2([N+](=O)[O-])C(=O)c3ccccc3C2=O)cc1	90*
Oc1ccc2ccccc2c1N=Nc1c(O)ccc2ccccc12	-12
CCc1nn2c(N)c(C=C3C=CC(=O)C=C3)c(=O)nc2s1	89*
Cc1c(C)n2c3c(=O)n(CCc4ccccc4)c(=O)n(C)c3nc2n1CCc1ccccc1	2
Nc1nnc(SCC(=O)c2ccc([N+](=O)[O-])cc2)s1	-3
Cc1cccc(C(NC(=O)C(=O)Nc2cc(C)on2)c2cccs2)c1 (stereo not given)	-5
O=C(O)c1ccc(N=Nc2c(-c3ccccc3)[nH]n(-c3ccc([N+](=O)[O-])cc3)c2=O)cc1	76*
Cn1c(-c2ccc(CN3CCn4cncc4C3)o2)nc2ccccc21	-16
CC(C)Cn1c2c(=O)n(C)c(=O)n(C)c2n2c(-c3ccc(OCc4ccccc4)cc3)nnc12	-4
Nc1ccc2c(c1N)C(=O)c1ccccc1C2=O	4
COc1ccccc1C(O)CNC(=O)Nc1ccc(C(F)(F)F)cc1 (stereo not given)	6
O=C(CCc1cc(Cl)cs1)NCCNC(=O)c1ccccc1	-3
CCn1cc2nc(OC)c(CNC(=O)C3COCCO3)cc2c1O (stereo not given)	-2
Cc1c2cccn2cc[n+]1CC(=O)c1ccccc1	-3
NC(Cc1ccc(C(F)(F)F)cc1)c1csc(Nc2cnccn2)n1 (stereo not given)	-8
CN1C[N+]([O-])=C(c2ccccc2)C1(C)C	-9
O=C1NC(=S)SC1=Cc1cccnc1	19
O=C1NC(c2cc3cc(F)ccc3o2)Nc2ncccc21 (stereo not given)	-23
NC(Cc1ccc(C(F)(F)F)cc1)c1csc(Nc2ccccn2)n1 (stereo not given)	-15
SMILES	mcGAS MS inh
CC1(C)C2CC1[C@]1(C)OB(c3ccccc3)O[C@@H]1C2 (stereo not given in full)	-5
CCOC(=O)c1[nH]nc(-c2ccc(C)cc2)c1C	-13
O=c1cc(-c2cc(O)c(O)c(O)c2)oc2cc(O)cc(O)c12	3
CC(C)NCC(=O)N(Cc1ccc2c(c1)OCO2)Cc1ccco1	-5
CN(C)CCSc1nnnn1-c1ccccc1	1
O=C(c1n[nH]c(=O)c2ccccc12)N1CCN(S(=O)(=O)c2cccc(Cl)c2)CC1	87*
CCOC(=O)NC(=S)NN(C)c1nc(C)cnc1C	-4
C/C(=C1\C(=O)N(c2nc3ccccc3s2)N=C1C(F)(F)F)N1CCN(c2ccccc2)CC1	66*
C=CCn1cnc2c(nnn2CC)c1=O	-3
CN(C)c1nc2nonc2nc1NC1CCC1	-4
Cc1nnc(CN(C)CCOc2cccc(Cl)c2)o1	-7
CN(CCNC(=O)c1ccn(-c2ccccc2Cl)n1)C1CC1	2
Cc1cc(N2C(=O)c3oc4ccccc4c(=O)c3C2c2cccc(Cl)c2)no1 (stereo not given)	-1
O=C1c2ccccc2C(=O)c2c1ccc(O)c2O	85*
CCOc1cc(/C=c2\sc3nc4cc(Br)cnc4n3c2=O)ccc1O	-21
CC(C)(C)C(=O)CN	-10
CN(CC1CCCN(CCc2ccccc2F)C1)C(=O)Cn1cnnn1 (stereo not given)	-6
CCCN1C(=O)C(C)(C)COc2cc(NS(=O)(=O)c3cc(C)c(OC)c(C)c3)ccc21	2
N#Cc1ccc(Oc2ncccc2[N+](=O)[O-])c(Cl)c1	-7
C(=C1CCC=C1N1CCOCC1)c1nc2ccccc2[nH]1	77*
Cc1nnc(COC(=O)C2CCN(C(=O)c3ccc(Cl)cc3)CC2)n1C	-6
Cc1cnc(C)c(N(C)C)n1	93*
O=C(C1=CCCC1)N(CCN1CCCCC1)CC1CCCN(C2CCCC2)C1 (stereo not given)	-16
CS(=O)(=O)CCNc1ccc2c(Cl)ccnc2c1F	14
CC(C)(C)n1ncc2c(=O)n(NC(=O)c3ccc4c(c3)OCO4)cnc21	-1
SMILES	mcGAS MS inh
N#CCC(=O)Nc1sc2c(c1C(N)=O)CCCC2	91*
N#Cc1ccccc1NC(=O)c1n[nH]c([N+](=O)[O-])c1Br	70*
N#CCOc1ccc(-c2nnco2)cc1	-6
N#Cc1ccc(SCCC(=O)NC(N)=O)cc1	-6
NC(Cc1ccc(F)cc1)c1csc(Nc2ccc(C(F)(F)F)cn2)n1 (stereo not given)	67*
Cc1nn2cc(CCNC(=O)c3cn(CC4CCCO4)nn3)nc2s1 (stereo not given)	4
